# In the supplement of paper PMC9135407:
# Several values for one entry are separate records, joined by “and”; a condition that tells them apart may be missing. Identical values can stand only once. Counter-ions that a name gives are not always drawn. Screen size: about 5,800 compounds; about 620 (11%) showed activity. Only a selection was taken, and actives are over-represented in it overall. Values without a mark were called inactive.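 Rule for the calls: active = score above a cut-off or among the top three wells of a plate; in these data no inactive exceeds 0.85.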
# Test system: primary human hepatic stellate cells (donor 1)
# Assay: scaled lipid accumulation score (0 = DMSO-like, 1 = nortriptyline-like); higher = stronger HSC inactivation (lipid re-accumulation), active = hit call of the paper
# Details: 48 h
# [1] = library stock concentration: 1 mM
# [2] = library stock concentration: 3.33 mM
# [3] = library stock concentration: 10 mM
# [4] = library stock concentration: 2 mM
# [5] = library stock concentration: 80 uM
# [6] = library stock concentration: 400 uM
smiles,measurement,setting,value
COc1ccc2c(c1)c(CC(=O)SC[C@H](NC(C)=O)C(=O)OCCCCO[N+](=O)[O-])c(C)n2C(=O)c1ccc(Cl)cc1 [NO-Indomethacin],scaled lipid accumulation score,[1],≤ 0
C[C@@H]1C[C@H]2[C@@H]3CCC4=CC(=O)C=C[C@]4(C)[C@@]3(Cl)[C@@H](O)C[C@]2(C)[C@@]1(OC(=O)c1ccco1)C(=O)CCl [Mometasone furoate],scaled lipid accumulation score,,0.136
same,scaled lipid accumulation score,[2],0.086
same,scaled lipid accumulation score,[3],0.519
COc1cc(Nc2c(C#N)cnc3cc(OCCCN4CCN(C)CC4)c(OC)cc23)c(Cl)cc1Cl [Bosutinib (SKI-606) (2 mM)],scaled lipid accumulation score,[4],0.096
COc1cc(Nc2c(C#N)cnc3cc(OCCCN4CCN(C)CC4)c(OC)cc23)c(Cl)cc1Cl [Bosutinib (SKI-606)],scaled lipid accumulation score,[2],0.374
same,scaled lipid accumulation score,[3],0.395
COc1cc(Nc2c(C#N)cnc3cc(OCCCN4CCN(C)CC4)c(OC)cc23)c(Cl)cc1Cl [Bosutinib (SKI-606) (10 mM)],scaled lipid accumulation score,[3],0.388
COc1cc(Nc2c(C#N)cnc3cc(OCCCN4CCN(C)CC4)c(OC)cc23)c(Cl)cc1Cl [Bosutinib],scaled lipid accumulation score,[5],≤ -0.016
same,scaled lipid accumulation score,[6],≤ -0.016
same,scaled lipid accumulation score,[4],≤ -0.016
same,scaled lipid accumulation score,[3],≤ -0.016
CCN1CCC(n2cc(CNc3cc(Cl)c4ncc(C#N)c(Nc5ccc(F)c(Cl)c5)c4c3)nn2)CC1 [listing 1 of 2 here],scaled lipid accumulation score,[3],1.15 (active)
COc1cc(Nc2c(C#N)cnc3cc(OCCCN4CCN(C)CC4)c(OC)cc23)c(Cl)cc1Cl [Bosutinib (SKI-606) (0.4 mM)],scaled lipid accumulation score,[6],≤ -0.005
CCN1CCC(n2cc(CNc3cc(Cl)c4ncc(C#N)c(Nc5ccc(F)c(Cl)c5)c4c3)nn2)CC1 [listing 2 of 2 here],scaled lipid accumulation score,[5],≤ -0.009
same,scaled lipid accumulation score,[6],≤ -0.009
same,scaled lipid accumulation score,[4],≤ -0.009
CC(C)c1ccccc1S(=O)(=O)c1cc(N)c2ncccc2c1[N+](=O)[O-],scaled lipid accumulation score,[3],0.26
CC(C(=O)O)c1ccc(C(=O)c2cccs2)cc1 (stereo unspecified) [Suprofen],scaled lipid accumulation score,,≤ 0
same,scaled lipid accumulation score,[2],≤ 0
same,scaled lipid accumulation score,library stock concentration: 7.7 mM,≤ 0
same,scaled lipid accumulation score,[3],0.024 and ≤ 0
O=C(O)COc1ccc(C(=O)c2cccs2)c(Cl)c1Cl [Tienilic Acid],scaled lipid accumulation score,[1],≤ 0
CC(C)c1ccc(C(=O)c2cccs2)c(SCCCCCCCCN(C)C)n1.O=C(O)C(=O)O,scaled lipid accumulation score,[3],1.24 (active)
CC12CCC(CC1=O)C2(C)C (stereo unspecified) [Camphor (1r)],scaled lipid accumulation score,library stock concentration: 13.1 mM,≤ -0.001
CO[C@H]1O[C@@H]2O[C@@]3(C)CC[C@H]4[C@H](C)CC[C@@H]([C@H]1C)[C@@]24OO3,scaled lipid accumulation score,[3],≤ 0
CO[C@H]1O[C@@H]2O[C@@]3(C)CC[C@H]4[C@H](C)CC[C@@H]([C@H]1C)[C@@]24OO3 [Artemether],scaled lipid accumulation score,[2],≤ 0
same,scaled lipid accumulation score,[3],≤ 0 and 0.024
CN1CC[C@@H](c2c(O)cc(O)c3c(=O)cc(-c4ccccc4Cl)oc23)[C@@H]1CO,scaled lipid accumulation score,[2],≤ -0.009
same,scaled lipid accumulation score,[3],0.465
CS(=O)(=O)c1ccc(C(=O)Nc2ccc(Cl)c(-c3ccccn3)c2)c(Cl)c1 [Vismodegib (GDC-0449)],scaled lipid accumulation score,[2],0.002
same,scaled lipid accumulation score,[3],≤ 0
CN1CCN(S(=O)(=O)c2ccc(-c3cnc(N)c(C(=O)Nc4cccnc4)n3)cc2)CC1 [listing 1 of 2 here],scaled lipid accumulation score,[3],1.02 (active)
CS(=O)(=O)c1ccc(-c2cnc(N)c(C(=O)Nc3ccccc3)n2)cc1 [listing 1 of 2 here],scaled lipid accumulation score,[3],0.907 (active)
CN(C)c1nc(N)c(C(=O)Nc2cccnc2)nc1Cl [ACDPP hydrochloride],scaled lipid accumulation score,[3],≤ -0.001
CS(=O)(=O)c1ccc(-c2cnc(N)c(C(=O)Nc3ccccc3)n2)cc1 [listing 2 of 2 here],scaled lipid accumulation score,[5],0.017
same,scaled lipid accumulation score,[6],≤ 0
same,scaled lipid accumulation score,[4],≤ 0
same,scaled lipid accumulation score,[2],0.225
same,scaled lipid accumulation score,[3],0.489
CN1CCN(S(=O)(=O)c2ccc(-c3cnc(N)c(C(=O)Nc4cccnc4)n3)cc2)CC1 [listing 2 of 2 here],scaled lipid accumulation score,[2],0.821
Cl.O=C([O-])c1ccc(-c2c3nc(c(-c4ccc(C(=O)O)cc4)c4nc(c(-c5ccc(C(=O)O)cc5)c5ccc([nH]5)c(-c5ccc(C(=O)[O-])cc5)c5ccc2[n-]5)C=C4)C=C3)cc1.[Mn+3] [MnTBAP chloride],scaled lipid accumulation score,library stock concentration: 5.7 mM,≤ -0.012
Cc1cn([C@H]2O[C@@H](CO)[C@H](O)[C@H]2F)c(=O)[nH]c1=O [Clevudine],scaled lipid accumulation score,[2],≤ 0
same,scaled lipid accumulation score,[3],≤ 0
O=C(CCC/C=C\C[C@H]1C(=O)C[C@@H](O)C1/C=C/[C@@H](O)CCc1ccccc1)NC(CO)CO (stereo partly specified) [17-phenyl trinor Prostaglandin E2 serinol amide],scaled lipid accumulation score,[1],≤ 0
NC(=O)N[C@@H](CCC(=O)O)C(=O)O,scaled lipid accumulation score,[3],≤ 0
O=C(Oc1cc(S(=O)(=O)c2ccccc2)ccc1[N+](=O)[O-])c1ccc(Cl)cc1,scaled lipid accumulation score,[2],≤ -0.009
same,scaled lipid accumulation score,[3],≤ 0
S=C(NCc1ccc2c(c1)OCO2)N1CCN(c2ncnc3c2oc2ccccc23)CC1 [Amuvatinib  (MP-470) (2 mM)],scaled lipid accumulation score,[4],0.074
S=C(NCc1ccc2c(c1)OCO2)N1CCN(c2ncnc3c2oc2ccccc23)CC1,scaled lipid accumulation score,[5],0.069
same,scaled lipid accumulation score,[6],≤ -0.009
same,scaled lipid accumulation score,[4],0.025
same,scaled lipid accumulation score,[3],0.035
S=C(NCc1ccc2c(c1)OCO2)N1CCN(c2ncnc3c2oc2ccccc23)CC1 [Amuvatinib (MP-470)],scaled lipid accumulation score,[2],0.006
same,scaled lipid accumulation score,[3],≤ 0
S=C(NCc1ccc2c(c1)OCO2)N1CCN(c2ncnc3c2oc2ccccc23)CC1 [Amuvatinib  (MP-470) (10 mM)],scaled lipid accumulation score,[3],0.068
S=C(NCc1ccc2c(c1)OCO2)N1CCN(c2ncnc3c2oc2ccccc23)CC1 [Amuvatinib  (MP-470) (0.4 mM)],scaled lipid accumulation score,[6],0.042
O=C(O)[C@H]1NCCC[C@H]1C(=O)O,scaled lipid accumulation score,[3],≤ 0
C[S+]([O-])c1ccc(-c2nc(-c3ccc(F)cc3)c(-c3ccncc3)[nH]2)cc1 (stereo unspecified),scaled lipid accumulation score,[5],0.004
same,scaled lipid accumulation score,[6],≤ -0.009 and ≤ -0.005
same,scaled lipid accumulation score,[1],≤ 0
same,scaled lipid accumulation score,[4],0.017 and ≤ -0.005
same,scaled lipid accumulation score,[2],≤ 0
same,scaled lipid accumulation score,library stock concentration: 13.2 mM,≤ -0.012
CCCCCC=CC=CC(O)CCCCCCCC(=O)OCC(COC(=O)CCCCCCCC=CC=CC(O)CCCCC)OC(=O)CCCCCCCC=CC=CC(O)CCCCC (stereo unspecified) [Hydroxy Linoleins],scaled lipid accumulation score,[1],0.061
N#CCNC(=O)c1ccc(-c2ccnc(Nc3ccc(N4CCOCC4)cc3)n2)cc1 [listing 1 of 2 here],scaled lipid accumulation score,[5],≤ -0.009
same,scaled lipid accumulation score,[6],0.038
same,scaled lipid accumulation score,[4],≤ -0.009
same,scaled lipid accumulation score,[3],0.768
N#CCNC(=O)c1ccc(-c2ccnc(Nc3ccc(N4CCOCC4)cc3)n2)cc1 [listing 2 of 2 here],scaled lipid accumulation score,[2],1.05 (active)
same,scaled lipid accumulation score,[3],0.922 (active)
N#CCNC(=O)c1ccc(-c2ccnc(Nc3ccc(N4CCOCC4)cc3)n2)cc1 [Momelotinib (CYT387) (2 mM)],scaled lipid accumulation score,[4],0.858 (active)
c1ccc2c(Oc3nc(Nc4ccc(N5CCOCC5)cc4)c4ncn(C5CCCCC5)c4n3)cccc2c1 [Purmorphamine],scaled lipid accumulation score,[1],≤ 0
same,scaled lipid accumulation score,[2],≤ 0
same,scaled lipid accumulation score,[3],0.032
N#CCNC(=O)c1ccc(-c2ccnc(Nc3ccc(N4CCOCC4)cc3)n2)cc1 [Momelotinib (CYT387) (10 mM)],scaled lipid accumulation score,[3],0.945 (active)
N#CCNC(=O)c1ccc(-c2ccnc(Nc3ccc(N4CCOCC4)cc3)n2)cc1 [Momelotinib (CYT387) (0.4 mM)],scaled lipid accumulation score,[6],≤ -0.005
O=C(Nc1ccc(-c2ccnc(Nc3ccc(N4CCOCC4)cc3)n2)cc1)C1CCCN1 (stereo unspecified),scaled lipid accumulation score,[5],≤ 0
same,scaled lipid accumulation score,[6],0.007
same,scaled lipid accumulation score,[4],0.036
same,scaled lipid accumulation score,[2],0.063
same,scaled lipid accumulation score,[3],0.662
O=C(Nc1ccc(-c2ccnc(Nc3ccc(N4CCOCC4)cc3)n2)cc1)[C@@H]1CCCN1,scaled lipid accumulation score,[3],1.06 (active)
CC1=C(/C=C/C(=C/C=C/C(C)=C/C(=O)O)c2ccc(C)cc2)C(C)(C)CCC1,scaled lipid accumulation score,[3],≤ -0.001
CCCCCC=CCC=CCC=CCCCCCCC(=O)OC [Dihomo-.gamma.-Linolenic Acid methyl ester],scaled lipid accumulation score,[1],0.037
CC(C)CC(N)=O,scaled lipid accumulation score,[3],0.291
CC(C)CC(N)=O [Isovaleramide],scaled lipid accumulation score,[2],≤ 0
same,scaled lipid accumulation score,[3],≤ -0.001
Cc1ncc2ccccc2c1C#N [4-Cyano-3-methylisoquinoline],scaled lipid accumulation score,[2],≤ 0
"CC(=O)NC1[C@@H](O)OC(CO)[C@@H](O)[C@H]1O[C@H](C)C(=O)O (stereo in doubt) [Muramic acid, N-acetyl]",scaled lipid accumulation score,,≤ 0
CCC(=O)Oc1ccc2c(c1)CC[C@@H]1[C@@H]2CC[C@]2(C)[C@@H](OC(=O)CC)CC[C@@H]12,scaled lipid accumulation score,[3],≤ 0
Brc1c(Br)c(Br)c2n[nH]nc2c1Br [Casein Kinase II Inhibitor I],scaled lipid accumulation score,[2],≤ 0
CCN(CC)CCCCCCCCOC(=O)c1cc(OC)c(OC)c(OC)c1,scaled lipid accumulation score,library stock concentration: 12.6 mM,1.02 (active)
CCN(CCCCOC(=O)c1ccc(OC)c(OC)c1)C(C)Cc1ccc(OC)cc1 (stereo unspecified) [Mebeverine hydrochloride],scaled lipid accumulation score,,0.362
same,scaled lipid accumulation score,[3],≤ 0
"CCN(CC)CCOC(=O)c1cc(Cl)c(N)cc1OC [SDZ-205,557 hydrochloride]",scaled lipid accumulation score,[3],0.051
CCCOc1ccc(C(=O)OCCN(CC)CC)cc1N [Proparacaine HCl],scaled lipid accumulation score,[2],≤ 0
same,scaled lipid accumulation score,[3],≤ 0
CCN(CC)CCCCCCCCOC(=O)c1cc(OC)c(OC)c(OC)c1.Cl [TMB-8 hydrochloride],scaled lipid accumulation score,[3],1.03 (active)
CCCOc1ccc(C(=O)OCCN(CC)CC)cc1N [Proparacaine hydrochloride],scaled lipid accumulation score,,≤ 0
same,scaled lipid accumulation score,library stock concentration: 6 mM,≤ 0
CCCCOc1cc(C(=O)OCCN(CC)CC)ccc1N [Benoxinate hydrochloride],scaled lipid accumulation score,,0.276
CCCCOc1cc(C(=O)OCCN(CC)CC)ccc1N [Oxybuprocaine HCl],scaled lipid accumulation score,[2],≤ 0
same,scaled lipid accumulation score,[3],0.338
CCCOc1ccc(C(=O)OCCN(CC)CC)cc1N [Proxymetacaine],scaled lipid accumulation score,[3],0.166
CCN(CC)CCOC(=O)c1cc(Cl)c(N)cc1OC [SDZ 205-557 hydrochloride],scaled lipid accumulation score,[3],0.003
